Among the data in PubChem BioAssay AID463173 (ICCB-Longwood Screening Facility, Harvard Medical School, 2010) are survival values, retold here.

Structures are written as SMILES. Screen size: about 52,000 compounds; about 1,700 (3.3%) were called active. Only a selection was taken, and actives are over-represented in it overall. Unmarked numbers belong to inactive results. Rule as the data show it: active = survival mostly below about 52% (no sharp cut-off); inactive = mostly above about 56%.

The experiment relates to Wild type. Put plainly: S. aureus survival, RN4220 and DeltatarO strains – OD600, teichoic acid synthesis inhibitors, primary screen (AID 463173). The settings on record: S. aureus RN4220 wild type/DeltatarO growth, OD600, 18 h, active compounds read low, screened at 18.75 µg/mL (by protocol).
For the compound `COc1cccc(C(=O)Nc2nc(-c3nnn(-c4cc(C)ccc4C)c3C)ns2)c1`, the survival is 72%.

Consider `COc1ccc(-c2cn3nc(N4CCCC(C(=O)Nc5ccc(Cl)cc5C)C4)sc3n2)cc1` (stereo not drawn), for which the survival was 77%.

On to `Cc1ccc(CSc2oc(-c3cccs3)nc2S(=O)(=O)c2ccc(C)cc2)cc1`, for which the survival is 128%.

Turning to `c1ccc(N2CCN(Cc3nnc(-c4ccc5c(c4)OCO5)o3)CC2)cc1`, the survival is 81%.

For `CCOc1ccc(CNC(=O)CCC(=O)N2Cc3ccccc3Oc3ncccc32)cc1`, the survival is 0% (active).

Take `O=C(Nc1ccccc1O)c1cccc(S(=O)(=O)Nc2ccccc2O)c1`: the survival is 108%.

For `CCCCCC(=O)N1c2ccccc2C(C)(c2ccccc2)CC1(C)C` (stereo not drawn), the survival is -2% (active).

In the case of `Cc1c(C(=O)O)oc2c1-c1nn(Cc3ccc(Cl)cc3)cc1CC2`, the survival was 77%.

`COc1ccc(C(=O)NCCn2cc(SCC(=O)Nc3ccccc3)c3ccccc32)cc1OC`: the survival was 65%.

For the compound `CC(C)(C)OC(=O)N1CCC(c2c(C(=O)NCCc3ccccc3)cnn2-c2ccc(F)cc2)CC1`, the survival is 78%.

Turning to `COC(=O)c1c(NC(=O)Cc2coc3cc(C)ccc23)sc2c1CCC2`, the survival is 106%.

Take `COc1ccc(NC(=O)C2=C(C)C(=O)OC23CCN(C(C)C)CC3)cc1Cl`: the survival is 77%.

On to `CCS(=O)(=O)c1ccc(C(=O)N2CCN(c3nc4c(OC)ccc(C)c4s3)CC2)cc1`, for which the survival was 91%.

For the compound `CCc1c(C)nc2cc(-c3ccccc3)[nH]n2c1=O`, the survival is 106%.

For the compound `O=c1c2oc3ccccc3c2n(Cc2cccc(F)c2)c(=O)n1Cc1ccc2c(c1)OCO2`, the survival was 86%.

Consider `Cc1ccc(-n2ncc3c(Nc4cccc(C)c4C)ncnc32)cc1`, for which the survival was 78%.

Turning to `CC1=C(C(=O)Nc2ccccc2C)C(c2ccc[nH]2)n2ncnc2N1` (stereo not drawn), the survival is 99%.

On to `COc1ccc(N2CCN(C(=O)CSc3n[nH]c(-c4ccccc4)n3)CC2)cc1`, for which the survival was 72%.

Take `CCOC(=O)c1noc2ncnc(NCc3ccccc3OC)c12`: the survival is 72%.

Regarding `CN(C(=O)c1c2c(nc3ccccc13)C(=O)N(C1CCCCC1)C2)c1ccc(F)cc1`, the survival is -3% (active).

`COc1ccccc1Nc1nc2c(S(=O)(=O)c3ccc(C(C)C)cc3)nnn2c2ccsc12`: the survival was 116%.

On to `COCCCNC(=O)CN1C(=O)COc2ccc(S(=O)(=O)N3CCCCCC3)cc21`, for which the survival is 77%.

For `O=C(Nc1cc(-c2nc3ccccc3o2)ccc1Cl)c1cccc2c(Cl)cccc12`, the survival was 64%.

Consider `COc1ccc(OC)c(S(=O)(=O)NCCc2csc3nc(-c4ccccc4)nn23)c1`, for which the survival is -3% (active).

For `CCOc1ccc(-c2nc(Cn3c(=O)cc(C)c4c(C)nn(-c5ccccc5)c43)c(C)o2)cc1`, the survival is 14% (active).

As for `O=C(CC(c1cccs1)N1Cc2ccccc2C1=O)Nc1ccccc1F` (stereo not drawn), the survival was 73%.

On to `COc1ccc(C2CC(=O)c3cc(-c4nc(-c5ccc(Cl)cc5)c(C)s4)c(=O)[nH]c3C2)cc1` (stereo not drawn), for which the survival is 71%.

Take `COc1ccc(-c2cc3nc(C)c(CCC(=O)N4CCN(c5ccc(F)cc5)CC4)c(C)n3n2)c(OC)c1`: the survival was 85%.

For `CC(=O)Nc1cc(-n2cnnn2)ccc1C`, the survival is 98%.

With `CCc1ccc(-n2c(N3CCN(c4cccc(C)c4C)CC3)nc3ccccc3c2=O)cc1`, the survival was 81%.

As for `CC(=O)N1CCc2cc(CNC(=O)Nc3ccc(Br)c(C)c3)ccc21`, the survival was 85%.

Take `O=C(/C=C/c1ccccc1)N1CCN(CCN2C(=O)C3C4C=CC(C4)C3C2=O)CC1` (stereo not drawn): the survival is 124%.

For `Cc1ccc(-c2nn(-c3ccc(F)cc3F)c3c2cnc2ccc(F)cc23)cc1`, the survival is 65%.

`CC(C)(C)OC(=O)N1CCC(c2c(C(=O)NCc3ccccn3)cnn2-c2ccccc2Cl)CC1`: the survival is -6% (active).

Take `Cc1ccccc1C(=O)Nc1ccc2c(c1)CCCN2C(=O)c1cccs1`: the survival is 77%.

`CCOc1cc(C)c(C(C)C)cc1S(=O)(=O)n1ccnc1CC`: the survival is -11% (active).

In the case of `Cc1nnc(SCCCN2C(=O)c3ccccc3C2=O)o1`, the survival is 105%.

`Cc1ccc(NC(=O)N2CC3CCCN3c3ccccc32)cc1C` (stereo not drawn): the survival was -2% (active).

As to `Cc1cccc(N2CC(c3nc4ccccc4n3CCC3CCCCC3)CC2=O)c1` (stereo not drawn), the survival is 44%.

As for `Cc1ccc(C)c(N2CCN(c3nc4ccccc4c(=O)n3-c3ccccc3)CC2)c1`, the survival was 10% (active).

For the compound `COc1ccc(NC(=O)CSc2ccc(-c3cccs3)nn2)cc1`, the survival is 89%.

In the case of `COCCNC(=O)C1=CC(c2ccc3c(c2)OCO3)=NS(=O)(=O)N1C`, the survival was 103%.

Consider `Cc1ccc(NCc2cccn2-c2nnc(N3CCCCCC3)s2)cc1`, for which the survival is 77%.

As to `Cc1ccc(CN2CCC(CNC(=O)Nc3ccccc3F)CC2)cc1`, the survival was 118%.

On to `CCOC(=O)Cn1c(=O)n(CC2CCCO2)c2nc(-c3ccccc3)nc(C(N)=O)c21` (stereo not drawn), for which the survival is 56%.

Turning to `CC(C)/C=N/NC(=O)c1ccc2c(c1)NC(=O)C(C)(C)O2`, the survival was 108%.

For the compound `CCCCOc1ccc(Cn2c(=O)sc3ccccc32)cc1OC`, the survival was -5% (active).

For the compound `COc1ccc(NC(=O)c2sc3nc(C)c(C(=O)Nc4ccc(Cl)cc4)c(-c4ccc(Br)cc4)c3c2N)cc1`, the survival was 75%.

On to `Clc1cccc(CSc2nnc(C3CCNCC3)o2)c1`, for which the survival is 109%.

Turning to `CN(CC(=O)NCc1ccccc1)S(=O)(=O)c1ccc2[nH]c3c(c2c1)CCCC3`, the survival is 72%.

For `COc1cccc(C2C(C(=O)Nc3ccccc3)=C(C)Nc3nc(-c4ccccc4)nn32)c1` (stereo not drawn), the survival was 76%.

Turning to `O=C(CN1C(=O)C2(SCC(=O)N2c2cccc(F)c2)c2ccccc21)NCc1ccccc1Cl` (stereo not drawn), the survival was 80%.

Turning to `COc1cccc(C(=O)Nc2ccc(C(=O)OCc3cc(=O)n4nc(C5CC5)sc4n3)cc2)c1`, the survival is 63%.

As to `Cc1ccc(NC(=O)c2cccc(NC(=O)N3CCSc4ncccc43)c2)cc1F`, the survival is 92%.

In the case of `CCOc1ccc(CNC(=O)CCS(=O)(=O)c2cc3c4c(c2)CCN4C(=O)CC3)cc1`, the survival was 71%.

For `O=C1C2C3C=CC(C3)C2C(=O)N1c1ccc2c(c1)OCO2` (stereo not drawn), the survival is 94%.

As to `CCOc1ccccc1CC1C(=O)Nc2ccc(Br)cc21` (stereo not drawn), the survival is 73%.

With `CCOC(=O)c1ccc(N2CCN(c3cccc(Cl)c3)CC2)c(NC(=O)Nc2ccc(Cl)cc2)c1`, the survival is 76%.

As to `COc1ccc(CC(=O)NCC(c2ccc(N(C)C)cc2)N2CCOCC2)cc1` (stereo not drawn), the survival is 81%.

In the case of `CCc1ccc(-c2nc3cc(NC(=O)c4cc5ccccc5cc4OC)ccc3o2)cc1`, the survival was 14% (active).

For the compound `Cc1ccn2c(Nc3ccc4c(c3)OCCO4)c(-c3ccc(C)o3)nc2c1`, the survival is 75%.

With `COc1ccc(OCc2nc3ccccc3n2Cc2ccccc2Cl)cc1`, the survival is 72%.

Take `CCOC(=O)c1nc(Nc2ccc(C(C)=O)cc2)c2ccccc2n1`: the survival is 81%.

`CCOC(=O)c1ccccc1NC(=O)c1ccco1`: the survival was 121%.

As to `CC(=O)N1c2ccccc2C(C)(c2ccc(C)cc2)CC1(C)C` (stereo not drawn), the survival was -2% (active).

On to `COc1ccccc1CCNC(=O)c1cc2ccccn2n1`, for which the survival is 152%.

`CCC(Oc1ccccc1)C(=O)Nc1cc(-c2cccc(C)c2)nn1-c1ccccc1` (stereo not drawn): the survival is 89%.

On to `CCOC(=O)c1c(-c2ccccc2)csc1NC(=O)c1nc(S(=O)(=O)CC)ncc1Cl`, for which the survival is 2% (active).

As for `Cc1ccc(-c2nc(CN(C)C)cc(CN(C)C)c2O)cc1`, the survival is 121%.

As for `O=C(CN1C=NS(=O)(=O)c2ccc(C(F)(F)F)cc21)Nc1cccc(C(F)(F)F)c1`, the survival is 76%.

In the case of `O=C(Nc1cccc(C(=O)OCc2cc(=O)n3nc(C4CC4)sc3n2)c1)c1ccccc1`, the survival was 1% (active).

As to `Cc1ccc(-n2nnnc2CNC(=O)c2ccc(F)cc2)cc1C`, the survival is 124%.

`CSc1ccccc1-c1nnc(NC(=O)c2ccc3c(c2)OCCO3)o1`: the survival was 123%.

For `Cc1ccc(-n2cccn2)cc1`, the survival was 113%.

As for `Cc1ccccc1OCC(=O)N1CCC(c2nc3ccccc3s2)CC1`, the survival is 65%.

Take `Cc1cc(C)n(C(=O)CCCC(=O)O)n1`: the survival was 96%.

Consider `CCCNC(=O)c1ccc2c(c1)sc1nc(-c3ccc(C)cc3)cn12`, for which the survival is 103%.

As to `COc1ccc(NC(=O)[C@H](Cc2ccccc2)N2Cc3ccccc3C2=O)cc1OC`, the survival was 94%.

On to `Cc1nn(-c2ccccc2)c(-n2cccc2)c1C(=O)NCCc1ccc(Cl)cc1`, for which the survival was 2% (active).

Take `Cc1ccc(NC(=O)N(Cc2c[nH]c3ccccc23)C2CCCCCC2)cc1C`: the survival was 54%.

With `O=C(Nc1nnc(S(=O)(=O)N2CCc3ccccc32)s1)c1ccccc1`, the survival is 19%.

Take `CCC(CC)C(=O)N1c2ccccc2C(C)(c2ccccc2)CC1(C)C` (stereo not drawn): the survival is -2% (active).

On to `CCOc1c(CC2C(=O)Nc3ccc(Br)cc32)cccc1OC` (stereo not drawn), for which the survival is 99%.

Regarding `CC(C)c1ccc(NS(=O)(=O)c2ccc3[nH]cc(C(=O)NC4CCCC4)c(=O)c3c2)cc1`, the survival was 7% (active).

With `CCC(C)Cn1c(COc2ccc(OC)cc2)nc2ccccc21` (stereo not drawn), the survival is -1% (active).

In the case of `CCOc1ccc(CCNC(=O)C2CCN(c3ncnc4c3nc3n4CCCCC3)CC2)cc1`, the survival was 119%.

Regarding `COc1cc(NC(=O)c2cc3c(=O)n(Cc4ccco4)ccc3nc2C)cc(OC)c1OC`, the survival was 63%.

As to `CC(=O)C1=C(c2cccc([N+](=O)[O-])c2)N(C(C)=O)n2c(nnc2-c2ccc(C)cc2)S1`, the survival was 85%.

On to `Brc1ccc(-c2nc(N3CCN(c4ccccc4)CC3)c3ccccc3n2)cc1`, for which the survival was 127%.

As to `CCOc1cccc2cc(-c3cn4c(n3)sc3cc(C)ccc34)c(=O)oc12`, the survival was -6% (active).

With `COc1ccccc1N1CCN(C(=O)CCn2cnc3onc(-c4ccc(F)cc4)c3c2=O)CC1`, the survival is 87%.

On to `COc1cc(NC(=O)Cc2c(C(=O)O)c(C)cn2C)cc(OC)c1`, for which the survival was 99%.

For `Cc1ccc(NC(=O)C(=O)NCC(c2ccc3c(c2)OCO3)N2CCN(c3ccccc3)CC2)cc1` (stereo not drawn), the survival was 75%.
